From PubChem BioAssay (NCI)
This is part of a sample that, as a whole, favours compounds with a hit. Of some 79,000 tested, about 15% had one in any assay. Values without a mark were called inactive. Active and inactive are the calls of the source. Cut-off read from the data, not from the text of the source: active = growth inhibition above about 70%; inactive = the rest.

Tests used:
[1] = NCI Yeast Anticancer Drug Screen. Data for the rad50 strain (AID 155);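 note: 0% = growth of vehicle-only cultures of the same strain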; conditions: S. cerevisiae rad50 strain growth inhibition, active compounds read high
How it was run: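 A DNA repair-deficient yeast mutant serves as the test organism; compound-induced growth inhibition is calculated against vehicle-treated cells.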

[2] = NCI Yeast Anticancer Drug Screen. Data for the mec2-1 strain (AID 157); conditions: S. cerevisiae mec2-1 strain, active compounds read high
How it was run: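 Test agents were screened against the mec2-1 yeast strain, with defined DNA repair or cell cycle alteration. Growth was scored as inhibition against vehicle-only controls.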

[3] = NCI Yeast Anticancer Drug Screen. Data for the sgs1 mgt1 strain (AID 161);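 note: 0% = growth of cultures given vehicle only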; conditions: S. cerevisiae sgs1 mgt1 strain, active compounds read high
How it was run: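 Inhibition of yeast growth, normalised to vehicle-treated controls, is reported for a strain bearing genetic alterations in DNA damage repair.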

[4] = NCI Yeast Anticancer Drug Screen. Data for the cln2 rad14 strain (AID 165);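 note: 0% = growth equal to vehicle treated cultures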; conditions: S. cerevisiae cln2 rad14 strain, active compounds read high
How it was run: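 Growth of compound-exposed yeast (cln2 rad14 genotype) measured and expressed as inhibition relative to vehicle.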

[5] = NCI Yeast Anticancer Drug Screen. Data for the bub3 strain (AID 167); conditions: S. cerevisiae bub3 mutant strain, active compounds read high
How it was run: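 Inhibition values come from growth of compound-treated mutant yeast normalised to vehicle-treated controls.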

[6] = NCI Yeast Anticancer Drug Screen. Data for the mlh1 rad18 strain (AID 175); conditions: S. cerevisiae mlh1 rad18 strain growth inhibition, active compounds read high
How it was run: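 In this whole-cell yeast screen, a strain with altered DNA damage repair is challenged with compound, and its growth is measured against matched vehicle-treated controls.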

[7] = at 5.0 µM (retest, dose inferred, filed as 0.5)
[8] = at 50.0 µM (retest, dose inferred, filed as 5.0)

| Structure (SMILES) | growth inhibition [1, 7] | growth inhibition [1, 8] | growth inhibition ([1]; at 50.0 µM) | growth inhibition [2, 7] | growth inhibition [2, 8] | growth inhibition ([2]; at 50.0 µM) | growth inhibition [3, 7] | growth inhibition [3, 8] | growth inhibition ([3]; at 50.0 µM) | growth inhibition [4, 7] | growth inhibition [4, 8] | growth inhibition ([4]; at 50.0 µM) | growth inhibition [5, 7] | growth inhibition [5, 8] | growth inhibition ([5]; at 50.0 µM) | growth inhibition [6, 7] | growth inhibition [6, 8] | growth inhibition ([6]; at 50.0 µM) |
| --- | --- | --- | --- | --- | --- | --- | --- | --- | --- | --- | --- | --- | --- | --- | --- | --- | --- | --- |
| CC1=C(C(=S)Nc2ccc(Cl)c(C(=O)OC(C)C)c2)SCCO1 | 27% | 71% (active) | 89.6% (active) | 19% | 54% | 90.2% (active) | 27% | 90% (active) | 91.5% (active) | 25% | 64% | 47.4% | 26% | 95% (active) | 87.1% (active) | 21% | 50% | 63.8% |
| O=C1OC(=O)c2ccc([N+](=O)[O-])c3cccc1c23 | 0% | 7% | 70.4% (active) | 2% | 9% | 51.6% | 2% | 2% | 76.4% (active) | 3% | 14% | 26.4% | 0% | 16% | 74.2% (active) | 0% | 13% | 82.8% (active) |
| Nc1ccccc1Nc1c([N+](=O)[O-])cc(C(F)(F)F)cc1[N+](=O)[O-] | 53% | 78% (active) | 89.2% (active) | 41% | 55% | 92.3% (active) | 48% | 69% | 92.7% (active) | 42% | 55% | 85.5% (active) | 46% | 61% | 91.4% (active) | 51% | 76% (active) | 90.5% (active) |
| COc1cccc(C=O)c1O | 6% | 75% (active) | 74.6% (active) | -3% | 21% | 1.05% | 1% | 29% | 17.5% | 1% | 23% | -23.5% | -6% | 0% | -9.35% | 1% | 66% | 62.5% |
| OC1c2cccn2-c2cc(Cl)ccc2SC1c1ccccc1 (configuration not stated) | 2% | 97% (active) | 97% (active) | 1% | 98% (active) | 82.3% (active) | 15% | 97% (active) | 96.2% (active) | -7% | 97% (active) | 93.2% (active) | 24% | 97% (active) | 95.6% (active) | 8% | 97% (active) | 94.8% (active) |
| CC1SC(c2ccc(Cl)cc2)N2C(=O)C(C)SC(c3ccc(Cl)cc3)N2C1=O (configuration not stated) | 84% (active) | 91% (active) | 71% (active) | 53% | 91% (active) | 27.1% | 85% (active) | 95% (active) | 30.9% | 84% (active) | 93% (active) | 52.6% | 79% (active) | 94% (active) | 26.1% | 74% (active) | 90% (active) | 60% |
| CCC(C)N(C(=O)c1ccccc1)c1ccccc1 (configuration not stated) | -1% | -2% | 2.8% | 1% | -1% | 6.15% | 2% | -3% | -7.35% | 0% | 3% | 39.8% | -3% | -1% | -4.45% | -3% | 2% | -3.65% |
| COc1ccc(SC2=C(N(C)C(C)=O)C(=O)c3ccccc3C2=O)cc1 | 98% (active) | 99% (active) | 99.5% (active) | 97% (active) | 100% (active) | 99.7% (active) | 97% (active) | 100% (active) | 99.7% (active) | 95% (active) | 99% (active) | 99.7% (active) | 99% (active) | 99% (active) | 99.6% (active) | 98% (active) | 99% (active) | 99.6% (active) |
| O=C1C=CC(=O)C(c2ccc(Cl)cc2)=C1 | 45% | 96% (active) | 90.8% (active) | 54% | 97% (active) | 93% (active) | 33% | 99% (active) | 92.8% (active) | 40% | 99% (active) | 91.5% (active) | 44% | 97% (active) | 92% (active) | 32% | 98% (active) | 90.8% (active) |
